# Laboratory results taken from PubChem BioAssay (NCI).
# About 83,000 compounds went through this panel and 20% of them were active in at least one assay; those are over-represented in the sample as a whole.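 Cells were grown in 96-well plates and exposed to the test compound at a single concentration for 48 hours; results are reported as percent growth, with values below 10 considered active.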 Activity calls are given as the source filed them.
# Tested on: HL-60(TB) leukemia
# Experiment: NCI-60 one-dose screen, 48 h (100 = growth as untreated, 0 = no growth, -100 = all killed)
# Details: 10 µM unless noted
row,SMILES,growth
1,COc1ccc2c(c1)OC1=C(C(=O)OC1)C2c1cc(OC)c2c(c1)OCO2 (stereo unspecified),-13% (active)
2,COc1cc(-c2nc3ccccc3s2)ccc1NC(=O)COc1ccc(Cl)cc1,56.3% (inactive)
3,CCCCCN1C(=O)/C(=c2\sc3n(c2=O)C2C(NN=3)N(CC)C(=O)N2CC)c2ccccc21 (stereo unspecified),-56.6% (active)
4,CCCCOc1ccc(/C=C2/SC(N3CCOCC3)=NC2=O)cc1OCC,101% (inactive)
5,O=C1c2cccc3c([N+](=O)[O-])ccc(c23)C(=O)N1CCCCl,-25.4% [100 µM] (active)
6,C#Cc1cc2c(N)c(C(=O)c3cc(OC)c(OC)c(OC)c3)[nH]c2cc1OC,-6.26% (active)
7,CN1CCCc2cc(/C=C3\SC(=S)N(C(Cc4ccc(O)cc4)C(=O)O)C3=O)ccc21 (stereo unspecified),99.9% (inactive)
8,c1ccc(Nc2ccccn2)nc1,101% (inactive)
9,O=C(N/N=C/c1ccccc1O)C(=O)Nc1ccc(F)cc1,29.6% (inactive)
10,O=C1Nc2ccc(Br)cc2C1=N/C=c1\[nH]c(=O)/c(=C/c2ccc(Cl)cc2)s1,100% (inactive)
11,COc1ccc2c(c1)C(c1cc(OC)c3c(c1)OCO3)C1=C(COC1=O)N2 (stereo unspecified),4.04% (active)
12,CC1=C(SCCC(=O)OC(C[Se]C2=C(C)C(=O)c3ccccc3C2=O)C(=O)NCCCCCC(=O)OCc2ccccc2)C(=O)c2ccccc2C1=O (stereo unspecified),-1.59% (active)
13,Nc1cc2c3c(cccc3c1)C(=O)N(CCN1CCCC1)C2=O,1.24% (active)
14,O=C(CN1CCCCCC1)Nc1nc2ccc(NCc3ccc(Cl)cc3)cc2s1,95.9% (inactive)
15,CCC(C)C1NC(=O)C(CC(C)C)NC(=O)C(C)NC(=O)C(C(C)C)NC(=O)C(CCCCN)NC(=O)C(CC(C)C)NC(=O)C(C(C)C)NC(=O)[C@H](C)NC(=O)C(C(C)CC)NC(=O)C(CCCN=C(N)N)NC(=O)C(CCCCN)NC(=O)C(CCCN=C(N)N)NC(=O)C(CCCCN)NC(=O)C([C@H](C)CC)NC(=O)C(CCCCN)NC1=O (stereo partly specified),-39.5% (active)
16,O=CNc1cc(Cl)cc(Cl)c1,93.2% (inactive)
17,CCC(C)(C)C(=O)O[C@H]1C[C@@H](C)C=C2C=C[C@H](C)[C@H](CC[C@@H]3C[C@@H](O)CC(=O)O3)[C@H]21,77.1% (inactive)
18,CCn1cc(CNc2ccc(C(=O)Nc3ccc4ccccc4c3)cc2)c(C)n1,79.8% (inactive)
19,CC(=O)n1c(-c2ccc(Cl)c(Cl)c2)cn(-c2ccc(Cl)cc2)c1=O,64.8% (inactive)
20,CCN(CC)CCCC(C)NCc1ccccc1 (stereo unspecified),105% (inactive)
21,COCCc1n(Cc2ccc3ccccc3c2)c2ccccc2[n+]1Cc1ccc2ccccc2c1,-62.4% (active)
22,CNC(=O)NCC1OC(n2cnc3c(NC(=O)Nc4ccccc4)ncnc32)C(O[Si](C)(C)C(C)(C)C)C1CC(=O)N(C)OC (stereo unspecified),-33.1% (active)
23,O=C1/C(=C\c2ccc[nH]2)c2ccccc2N1c1ccccc1,94.4% (inactive)
24,CN1C(=O)N(C)C2C1NN=c1s/c(=C\C=C\c3ccccc3)c(=O)n12 (stereo unspecified),17.1% (inactive)
25,COc1cc2c(cc1OCCCOc1cc3c(cc1OC)C(=O)N1CC(F)(F)C[C@H]1C=N3)N=C[C@@H]1CC(F)(F)CN1C2=O,-12.2% (active)
26,O=C1NC(=O)/C(=C\c2ccccc2)C2=C1CCCC2,-33.3% (active)
